Screening results deposited in PubChem by National Center for Advancing Translational Sciences (NCATS).
VACV mCherry inh: qHTS for Stage-Specific Inhibitors of Vaccinia Orthopoxvirus: mCherry Reporter Primary qHTS. Vaccinia virus mCherry reporter infection, fluorescence. 0.63% of 310,000 active. Potency, µM (highest dose often 36.5 µM), for the others: top-dose activity change, negative = inhibition, hits mostly inhibitors. AID 720579, 2013; calls by dose curve; tested in A549 cells; also: nearly all actives have a fitted effect of over 35% in size
Pf growth 96h: Primary qHTS for delayed death inhibitors of the malarial parasite plastid, 96 hour incubation | P. falciparum luciferase reporter growth, 96 h | Potency, µM (series often up to 28.7 µM), inactives show at the top dose activity change, negative = inhibition, usual class: inhibitors | 6.9% of 320,000 active | AID 504834, 2011
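Parasite growth measured via integrated firefly luciferase reporter in P. falciparum. Infected erythrocytes at 2% hematocrit, 0.05% parasitemia final were treated 96 hours at 37 C under 5% CO2, and luminescence was read.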
AMA1-RON2 inh: qHTS for Inhibitors of AMA1-RON; Towards Development of Antimalarial Drug Lead: Primary Screen; 0.2% of 360,000 active; Potency, µM (highest dose often 58.2 µM), for inactives: at the top dose activity change, negative = inhibition, usual class: inhibitors; AlphaScreen AMA1-biotinylated RON2 peptide binding;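 also: 0% = vehicle wells and -100% = peptide control; nearly all actives have a fitted effect of over 45% in size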
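AMA1 (3D7) with his tag at 25 nM final met compounds first, then biotinylated RON2 peptide at 25 nM; detection used donor plus acceptor beads, 10 µg/mL apiece, read by AlphaScreen after 30 min at room temperature.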
Pf growth 48h: Primary qHTS for delayed death inhibitors of the malarial parasite plastid, 48 hour incubation; P. falciparum luciferase growth in erythrocytes, 48 h; Potency, µM (doses to about 28.7 µM), for the others: top-dose activity change, negative = inhibition, most hits filed as inhibitors; 5.9% of 310,000 active
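Luminescence readout; reporter = integrated firefly luciferase in P. falciparum. RBC culture at 2% hematocrit, 0.1% parasitemia final, 37 C/5% CO2; decreased signal taken as growth inhibition.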
Vaccinia Venus: qHTS for Stage-Specific Inhibitors of Vaccinia Orthopoxvirus: Venus Reporter Primary qHTS | Vaccinia virus Venus reporter expression, fluorescence | Potency, µM (titrated, usually from 36.5 µM), inactives show at the highest dose activity change, negative = inhibition, hits mostly inhibitors | 0.46% of 330,000 active | AID 720580, 2013; calls by dose curve; tested in A549 cells; also: nearly all actives have a fitted effect of over 30% in size
The depositor's hits bear a star; i = inactive; ? = inconclusive; · = no result shown; [ ] = another dose, or the depositor's remark. A selection: hits, their analogues and other compounds. The true share with any hit is near 8.7%. Unless noted, calls follow the shape of the dose curve; as a rule, active = well fitted curve in the direction sought with a large enough effect; inconclusive = small, poorly fitted or top-dose-only effect, or another doubt; inactive = no such curve, though single readings can be large; an effect the other way counts as inactive or inconclusive. Unless noted, % is scaled to controls: 0 for no effect and ±100 for the full control effect; potency is read from the fitted curve at half-maximal effect.

SMILES | VACV mCherry inh | Pf growth 96h | AMA1-RON2 inh | Pf growth 48h | Vaccinia Venus
CC1(C)CC(=O)C(C=NCCc2ccccn2)=C(O)C1 | -5% | · | 49% | -15% | -5%
O=C(O)CSCCn1cccn1 | · | 13µM* | -5% | 23% | ·
Cc1ccc(C)c(Cn2nnc3c(=O)[nH]c(C4CCCN(S(=O)(=O)Cc5ccccc5)C4)nc32)c1 (configuration not stated) | -19% | -30% | 0% | 39% | -3%
Cc1c(Cl)cccc1NC(=O)CCN1C(=O)c2ccccc2Sc2ncccc21 | -6% | · | · | · | -7%
ClC(Cl)(Cl)c1nc(N/N=C/c2ccncc2)c2ccccc2n1 | -12% | ? | 16% | 2.3µM* | -7%
CCCCN(CCCC)CCNC(=O)c1cc(-c2cccnc2)nc2ccc(S(=O)(=O)N3CCC(C)CC3)cc12 | -9% | · | · | · | -4%
COc1ccc2c(c1)OC[C@H]1[C@H]2N2C(=O)c3cc(OC)ccc3NC(=O)[C@@]2(C)[C@H]1c1ccccc1 | -5% | 6.6µM* | 44% | 5.2µM* | -28%
COc1ccc(CNC(=O)[C@@H]2CC=C[C@@H]3CCN(Cc4ccc(Cl)c(Cl)c4)C(=O)[C@@H]32)cc1 | ? | · | -3% | · | -29%
CCC1(C2CCN(C(=O)c3ccccc3C)CC2)NC(=O)N(CCc2scnc2C)C1=O (configuration not stated) | -10% | · | · | · | -5%
Cc1ccc(NC(=S)/N=C(\N)Nc2nc(C)c3ccccc3n2)cc1C | -12% | 2.3µM* | 7%[2.32 µM] | 12µM* | -23%
Cn1cc([C@@H]2C[C@H]3CN(Cc4cccc(Cl)c4)C(=O)[C@]34CCCN24)c2ccccc21 | · | ? | -15% | 12µM* | ·
COc1ccc(NC(=O)COc2coc(CN3CCc4ccccc4C3)cc2=O)cc1 | i | 13µM* | 11% | -16% | -12%
CC1=Nn2c(nnc2-c2cc(-c3ccccc3)n[nH]2)SC1 | · | ? | 9% | ? | -10%
O=C(CCCl)Nc1nc2c(s1)CCc1ccccc1-2 | ? | 2.1µM* | -21% | ? | 5%
O=C(Nc1ccccc1-c1nc2ccccc2s1)c1ccc(F)cc1 | -18% | · | · | · | -20%
COc1ccc(NC(=O)C2CCC(CNS(=O)(=O)c3ccc(Br)s3)CC2)c(OC)c1 (configuration not stated) | -12% | · | · | · | -15%
Cc1cccc(NC(=O)c2cccc3c2-c2ccccc2C3=O)n1 | -13% | 10% | -13% | -30%[5.75 µM] | 4%
COc1cc(-c2ccc3sc(-c4ccsc4)c(C#CCO)c3c2)cc(OC)c1OC | ? | ? | -4% | 12µM* | ?
Cc1c(C(=O)OCc2ccccc2)[nH]c2c1C(=O)CC(c1ccco1)C2 (configuration not stated) | ? | 3% | -21% | 1.5µM* | ?
Cc1nn(Cc2ccccc2)c(C)c1CCC(=O)O | i | · | 16% | 16% | -12%
Cc1ccc(S(=O)(=O)N2CCC(=O)N(C(COC(=O)Nc3ccccc3)Cc3ccccc3)CC2)cc1 (configuration not stated) | -9% | 15µM* | -1% | ? | -26%
O=C(CN1CCc2cc3c(cc2C1)OCCCO3)Nc1ccc(S(=O)(=O)N2CCCC2)cc1 | i | 13µM* | 0% | ? | -6%
COc1ccc(N2Cc3ccccc3C2=O)cc1 | -9% | 2.9µM* | 17% | -20% | -7%
COCC(O)CNc1ccccc1 (configuration not stated) | -11% | 13µM* | -8% | 32% | -4%
O=C(Nc1cc(C(F)(F)F)ccc1N1CCCCC1)c1cccc([N+](=O)[O-])c1 | -29% | ? | ? | 15µM* | -19%
COCCNC(=S)N1CCN(c2nc(-c3ccccc3)cs2)CC1 | · | 12µM* | -20% | 3% | ·
CCOc1ccc2nc(Cl)c(C3CC(c4ccc(C)cc4)=NN3C(=O)CCCC(=O)O)cc2c1 (configuration not stated) | 1% | · | · | · | -3%
CCCc1ccc(C2Sc3ccccc3NC3=C2C(=O)c2ccccc23)cc1 (configuration not stated) | -10% | · | · | · | -7%
CC(C)[N+](C)(CCOC(=O)C1c2ccccc2Oc2ccccc21)C(C)C | -2% | 0.015µM* | -15% | ? | -6%
CCc1ccccc1NC(=O)CSC1=Nc2ccccc2C2=NC(Cc3ccccc3)C(=O)N12 (configuration not stated) | -17% | · | · | · | -12%
